# High-throughput results as filed in PubChem.
# In the library only some 15% were active in any assay of this set; here they are far more common.
# TDP1 cell CPT: DT40-hTDP1 cell growth loss with CPT; AID 686979; 12% of 420,000 active; chicken DT40 Tdp1-/-;hTDP1 cells + 20 nM CPT, ATP luminescence, 48 h; Potency, µM (top dose mostly 46.2 µM), for inactives: top-dose activity change, negative = growth inhibition, usual class: inhibitors; further: nearly all actives have a fitted effect of over 55% in size
#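 Chicken DT40 Tdp1-/- cells complemented with human TDP1, 400 cells/well, exposed to compounds plus 20 nM camptothecin for at least 48 h at 37 C; viability read as ATP content by CellTiter-Glo luminescence.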
# ELG1 repair inh: ELG1-dependent DNA repair inhibition; HEK293T ELG1-luciferase reporter, luminescence, 16 h; DNA damage induced by 5-fluorouridine; Potency, µM (top dose mostly 46.1 µM), without a hit: at the highest dose activity change, negative = inhibition, hits mostly inhibitors; 2.3% of 330,000 active; further: nearly all actives have a fitted effect of over 55% in size
#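 Quantitative HTS, concentration-response format. 2,000 cells/well co-treated with 5-fluorouridine and compound, 16 hr in 5% CO2 at 37 °C; ONE-Glo luminescence read after 30 min.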
# TDP1 cell noCPT: qHTS for Inhibitors of human tyrosyl-DNA phosphodiesterase 1 (TDP1): qHTS in cells in absence of CPT | DT40 Tdp1-/- hTDP1 cells, no CPT, ATP luminescence, 48 h | Potency, µM (top dose mostly 46.2 µM), inactives show top-dose activity change, negative = growth inhibition, hits mostly inhibitors | 15% of 420,000 active | AID 686978, 2013; further: nearly all actives have a fitted effect of over 55% in size
#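 Stably hTDP1-transfected Tdp1-null chicken DT40 cells were treated with library compounds minus camptothecin and grown for at least 48 hr at 37 °C, after which cellular ATP was quantified by luminescence.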
# RORgamma inh: ROR gamma (mouse) transcription inhibition; Potency, µM (titrated, usually from 53.6 µM), inactives show at the highest dose activity change, negative = inhibition, usual class: inhibitors; 5.4% of 310,000 active; P51450; Drosophila S2 Gal4-RORgamma UAS-luciferase reporter, 20 h; AID 2551; further: nearly all actives have a fitted effect of over 60% in size
#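 A Gal4/UAS one-hybrid system in insect cells: metallothionein-promoter Gal4–ROR gamma fusion plus Photinus luciferase reporter. Copper sulfate 700 uM final, 20 hr ambient incubation, luminescent detection after 10 min with reagent.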
# VP16 counter: counter-screen for ROR gamma inhibitors: Gal4-VP16 reporter. Drosophila S2 Gal4-VP16 UAS-luciferase, luminescence, 20 h. Potency, µM (top dose mostly 53.6 µM), for the others: at the highest dose activity, negative = inhibition, hits mostly inhibitors. 3.5% of 310,000 active;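 further: Gal4-VP16 expression switched on by copper sulfate through the metallothionein promoter; nearly all actives have a fitted effect of over 50% in size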
# ALOX12 inh: ALOX12 (human) lipoxygenase inhibition; P18054; purified 12hLO, xylenol orange hydroperoxide absorbance; Potency, µM (highest dose often 108 µM), for inactives: at the highest dose activity change, negative = inhibition, most hits filed as inhibitors; 1.1% of 580,000 active
# Target sequence (P18054 whole entry, looked up): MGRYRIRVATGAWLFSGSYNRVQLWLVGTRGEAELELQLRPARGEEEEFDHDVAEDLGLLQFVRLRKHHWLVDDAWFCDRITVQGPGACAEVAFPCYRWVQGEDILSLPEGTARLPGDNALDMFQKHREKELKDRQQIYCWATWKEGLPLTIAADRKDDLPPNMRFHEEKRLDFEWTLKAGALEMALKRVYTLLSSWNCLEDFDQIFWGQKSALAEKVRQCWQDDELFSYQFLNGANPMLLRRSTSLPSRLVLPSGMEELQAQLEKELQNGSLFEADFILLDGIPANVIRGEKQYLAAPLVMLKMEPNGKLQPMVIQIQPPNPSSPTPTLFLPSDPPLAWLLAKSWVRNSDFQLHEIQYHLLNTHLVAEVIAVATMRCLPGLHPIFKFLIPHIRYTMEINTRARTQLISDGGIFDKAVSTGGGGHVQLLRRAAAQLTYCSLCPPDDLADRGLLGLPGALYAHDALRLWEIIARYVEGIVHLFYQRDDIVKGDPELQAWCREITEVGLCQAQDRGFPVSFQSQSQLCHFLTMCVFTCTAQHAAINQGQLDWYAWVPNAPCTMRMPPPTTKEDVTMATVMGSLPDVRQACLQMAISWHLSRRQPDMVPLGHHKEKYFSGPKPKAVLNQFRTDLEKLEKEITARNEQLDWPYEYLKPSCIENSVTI
#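 Hydroperoxide product was detected by ferrous iron/xylenol orange as the 573 to 405 nm absorbance ratio. Arachidonic acid at 40 uM (final) was turned over for 30 min at room temperature by 150 nM human 12hLO, pH 7.0 Hepes buffer, after 15 min compound preincubation.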
# * = called active by the depositor; ? = inconclusive; · = no result shown; [ ] = another dose, or the depositor's remark. The call rests on the fitted dose curve; in most records, active means well fitted curve in the direction sought with a large enough effect; inconclusive means small, poorly fitted or top-dose-only effect, or another doubt; inactive means no such curve, though single readings can be large; an effect the other way counts as inactive or inconclusive. On the % scale 0 is the no-effect control and ±100 the full control effect; potency means the concentration at half of the fitted maximal effect.
SMILES,TDP1 cell CPT,ELG1 repair inh,TDP1 cell noCPT,RORgamma inh,VP16 counter,ALOX12 inh
CCCNC(=O)C(NC(=O)c1ccc(OC)cc1)C1CCN(C(=O)c2cccc(F)c2)CC1 (configuration not stated),·,·,·,·,·,77%
O=C(NC1CCCCC1)c1cc(-c2ccccc2)nc2ccccc12,·,·,·,·,·,-24%
Cc1cccc(NC(=S)N/N=C/c2cccc([N+](=O)[O-])c2)c1,?,-27%,?,1.1µM*,-9%[0.365 µM],·
Cc1ccc(S(=O)(=O)NN=CC=CC=NNS(=O)(=O)c2ccc(C)cc2)cc1,?,·,?,·,·,4µM*
CC1Cc2ccccc2N1C(=O)CSc1nnc(-c2ccc(S(=O)(=O)N3CCOCC3)cc2)n1C (configuration not stated),16µM*,?,?,34%,-4%,-21%
O=C(Nc1ccc2nc(SCc3ccccc3)sc2c1)c1cccc(F)c1,-27%,·,-26%,·,·,-15%
Cc1ccc2c(c1)NC(=O)C(CC(=O)Nc1ccc(Br)c(C)c1)O2 (configuration not stated),-4%,-1%,-13%,3%,-2%,2%
COc1cc(C(=O)OCC(=O)Nc2nnc(-c3ccccc3)o2)cc(OC)c1OC,-18%,-4%,-6%,·,·,8%
COc1cc(CN(C(=O)c2ccccc2[N+](=O)[O-])c2ccccn2)cc(OC)c1OC,?,·,15µM*,·,·,-12%
Cc1ccc2[nH]c3c(c2c1)CCCC3NC(=O)CCl (configuration not stated),6.5µM*,18µM*,2.3µM*,-15%,?,·
O=C(CCl)Nc1ccccc1Sc1ccc(Cl)cc1,21µM*,?,?,?,1%,-23%
COc1ccc2[nH]c(=O)c(CN(Cc3ccc(C)cc3)Cc3nnnn3CC3CCCO3)cc2c1 (configuration not stated),?,?,?,?,-5%,?
CCOCCCNC(=O)/C=C/c1ccc(-c2ccc(F)cc2)s1,·,·,·,·,·,5%
C[C@@H]1CCCCO[C@@H](CN(C)CC2CCCCC2)[C@@H](C)CN([C@H](C)CO)C(=O)c2cc(NS(=O)(=O)c3ccc(Cl)cc3)ccc2O1,16µM*,·,13µM*,·,·,?
COc1ccc(C(NC(=O)C2CCCC2)c2nccc3cc(OC)c(OC)cc23)cc1OC (configuration not stated),·,·,·,·,·,-28%
C/C(=N\NC(=O)c1cccc2ccccc12)c1ccc(Cl)s1,·,·,·,·,·,-35%
CCOC(=O)c1c(N)sn(-c2ccccc2C)c1=S,23µM*,-1%,26µM*,-19%,-2%,?
N#Cc1ccc(CNC(=O)[C@@H]2Cc3nc[nH]c3CN2CC2CCCCC2)cc1,·,·,·,·,·,113%[176 µM]
Cc1ccc(C(=O)NC(C)c2ccc(C(F)(F)F)cc2)cn1 (configuration not stated),·,·,·,·,·,32%
Cc1cc2c(N)cccc2nn1,-24%,19%,4%,13µM*,-23%,27%
CCCCCN1C(C(=O)c2ccccc2)=C(NC(=O)c2ccc(OC)cc2)c2ccccc2S1(=O)=O,?,·,23µM*,·,·,-16%
CCOC(=O)c1c(C)oc2c1c(C=NCCO)c(O)c1ccccc12,-69%,?,?,11µM*,?,-4%
O=Nc1c(-c2c(O)[nH]c3cc(Br)ccc23)[nH]c2ccccc12,?,?,15µM*,4%,?,2%
CN(C)NC(=S)Nc1cccc(Cl)c1,-4%,0%,-13%,2.2µM*,7.1µM*,219%
Cc1ccc(NS(=O)(=O)c2cc(C(=O)O)cc3c2CCC3)c(F)c1,·,·,·,·,·,-4%
SMILES,TDP1 cell CPT,ELG1 repair inh,TDP1 cell noCPT,RORgamma inh,VP16 counter,ALOX12 inh
CCOc1cc(=O)n2c(c1C(=O)Nc1cccc(F)c1)CCCC2,·,·,·,·,·,26%
CC(Oc1ccccc1)C(=O)Nc1ccccc1C(=O)OCc1cc(=O)n2nc(C3CC3)sc2n1 (configuration not stated),3.7µM*,·,7.3µM*,·,·,-23%
COc1cccc(CC2(CO)CCCN(Cc3ccc(C)s3)C2)c1 (configuration not stated),-18%,-3%,?,-13%,-4%,-25%
CCn1c(=S)[nH]c2cc(S(=O)(=O)N3CCCCC3)ccc21,?,?,13µM*,10µM*,?,-28%
CN(C)C(=O)c1ccc(-c2nccc(Nc3ccc(F)cc3)n2)cc1,-28%,·,-18%,10%,-3%,?
CCC(=O)N1CCN(c2ccc(NC(=O)c3cc4ccccc4cc3OC)cc2Cl)CC1,·,·,·,·,·,0%
Cc1ccnc(N2CCC(C(=O)Nc3cccc(C(F)(F)F)c3)CC2)n1,-30%,16µM*,?,-1%,-9%,?
O=C(OCc1ccccc1)c1cnc2ccccc2n1,·,·,·,·,·,2%
COc1ccc(-c2cc(N3CCN(C(=O)c4ccc(OC)cc4OC)CC3)n[nH]2)cc1,·,·,·,·,·,17%
CCC1CCCCN1CCCNC(=O)c1ccc2c(c1)N(Cc1ccc(Cl)cc1)C(=O)c1ccccc1S2(=O)=O (configuration not stated),23µM*,·,23µM*,·,·,-33%
Cc1ccccc1N1C(=O)CC(c2c[nH]c3ccccc23)C1=O (configuration not stated),-7%,10%,-14%,1%,-8%[10 µM],-16%
O=C(NC1CCCC1)c1ccc(CSc2nc3ccncc3n2Cc2cccc(F)c2)cc1,?,·,16µM*,·,·,-14%
O=C(NCc1ccco1)C1CC(c2ccc(Cl)cc2)=NO1 (configuration not stated),?,?,-22%,0%,5%,-1%
CC(=O)Nc1ccc(-c2csc(NC(=O)Cc3cccc(F)c3)n2)cc1,?,18µM*,23µM*,32%,3%,-16%
CCOc1ccc(NC2=CC(=O)CC(C)(C)C2)cc1,·,·,·,·,·,0%
Cc1cc(C)c(OCC(=O)N(Cc2ccc(N(C)C)cc2)Cc2ccco2)c(C)c1,12µM*,·,7.3µM*,·,·,-30%
COc1ccc(/C=C/C(=O)N/C(=C\c2ccco2)C(=O)NCCc2nc3ccccc3[nH]2)cc1,21µM*,?,18µM*,?,2%,?
Cc1cc(C)c2oc(=O)cc(CN3CCC(C(N)=O)CC3)c2c1,·,·,·,·,·,29%
COc1cccc(NC(=O)CN(C)C(c2ccccc2)c2ccccc2)c1,·,·,·,·,·,3%
O=C(CCNc1ccc(Cc2ccncc2)cc1)c1ccc([N+](=O)[O-])cc1,23µM*,-4%,?,-2%,-19%[10 µM],-6%
